{"source": "PubChem BioAssay AID720650", "about": "(Broad Institute, 2013)", "note": "Calls of active or inactive are those of the source. No rule for the calls is given here."}
{"assay": "Biochemical counterscreen for C difficile toxins, absence of UDPG, inhibitor dose response (AID 720650)", "conditions": "series mostly up to 19.5 µM"}
{"smiles": "CC(C)Sc1nnc(NC(=O)c2ccco2)s1", "AC50": "inactive"}
{"smiles": "CCNC(=O)C[C@H]1CC[C@@H]2[C@H](COc3ccc(NC(C)=O)cc3C(=O)N2C)O1", "AC50": "inactive"}
{"smiles": "O=C(C1CCOCC1)N1CC[C@@H]2[C@@H](CO)Nc3ccc(-c4ccc(F)cc4)cc3[C@@H]21", "AC50": "22 µM (active)"}
{"smiles": "O=c1[nH]c(CN2CCOCC2)nc2cc(Cl)ccc12", "AC50": "inactive"}
{"smiles": "CCCNC(=O)C[C@H]1CC[C@@H]2[C@@H](COc3ccc(NC(=O)c4ccc(Cl)cc4)cc3C(=O)N2C)O1", "AC50": "> 39 µM (inactive)"}
{"smiles": "CCOC(=O)C1=C(C)Nc2nnnn2C1c1ccc(OC)c(Br)c1", "note": "(centres undefined)", "AC50": "> 39 µM (inactive)"}
{"smiles": "COc1c2ccc(C(=O)NCCCCc3ccccc3)cc2nn1C", "AC50": "inactive"}
{"smiles": "O=C(O)c1ccc(-c2ccc(O)c(F)c2)cc1", "AC50": "13.5 µM (active)"}
{"smiles": "Cc1ccccc1COc1ccc2oc(C)c(C(=O)O)c2c1", "AC50": "inactive"}
{"smiles": "Oc1ccc(Nc2nc(Cl)nc(NCc3ccco3)n2)cc1", "AC50": "inactive"}
{"smiles": "Cc1cc(N/N=C/c2ccc(O)cc2O)nc(N2CCOCC2)n1", "AC50": "> 39 µM (inactive)"}
{"smiles": "COc1ccc2nc(NNC(=O)C3COc4ccccc4O3)sc2c1", "note": "(centres undefined)", "AC50": "< 0.16 µM (active)"}
{"smiles": "NC(=O)Nc1ccc(Nc2ccccc2)cc1", "AC50": "> 39 µM (inactive)"}
{"smiles": "O=C(O)c1ccccc1C(=O)c1ccc2c(c1)N(Cc1cccc(F)c1)C(=O)CO2", "AC50": "19 µM (active)"}
{"smiles": "Cc1ccnc(N2C(=O)c3ccccc3C2=O)c1", "AC50": "inactive"}
{"smiles": "O=C(NNc1ccc(-c2csnn2)cc1)c1cc(Cl)cc(Cl)c1", "AC50": "< 0.16 µM (active)"}
{"smiles": "CCOCCCNC(=O)C1CCN(S(=O)(=O)c2c(C)noc2/C=C\\c2ccc(OC)cc2)CC1", "AC50": "inactive"}
{"smiles": "Cc1noc(C)c1NC(=O)N(C)C[C@@H]1Oc2ccc(NC(=O)C3CCCCC3)cc2C(=O)N([C@@H](C)CO)C[C@H]1C", "AC50": "inactive"}
{"smiles": "C[C@H](CO)N1C[C@H](C)[C@@H](CN(C)C(=O)Nc2ccc(C(F)(F)F)cc2)Oc2c(NS(=O)(=O)c3cccs3)cccc2C1=O", "AC50": "> 39 µM (inactive)"}
{"smiles": "COc1ccccc1/C=C/c1onc(C)c1S(=O)(=O)N1CCC(C(=O)NC2CCCCCC2)CC1", "AC50": "inactive"}
{"smiles": "COc1cc(/C=N/NC(=O)C2(O)c3ccccc3-c3ccccc32)ccc1O", "AC50": "inactive"}
{"smiles": "COc1cc(/C=C/C(=O)OCC(=O)NC(=O)NC(C)C)ccc1O", "AC50": "inactive"}
{"smiles": "COc1ccc(S(=O)(=O)Nc2ccc3oc(C)c(C(=O)O)c3c2)cc1", "AC50": "> 39 µM (inactive)"}
{"smiles": "O=C(O)C1C(=O)NCC1c1ccccc1", "note": "(centres undefined)", "AC50": "inactive"}
{"smiles": "CN(C)c1ccc(C(=O)OCC#CCSc2nnc(-c3cccc4ccccc34)o2)cc1", "AC50": "inactive"}
{"smiles": "COc1ccc(CNC(=O)C2=CC(c3ccc(OC)c(OC)c3)=NS(=O)(=O)N2C)cc1", "AC50": "> 39 µM (inactive)"}
{"smiles": "CNC(=O)C[C@H]1CC[C@@H]2[C@@H](COc3ccc(NC(=O)c4ccc(OC)cc4)cc3C(=O)N2C)O1", "AC50": "inactive"}
{"smiles": "Cc1ccc(NNC(=O)c2ccno2)cc1Cl", "AC50": "0.401 µM (active)"}
{"smiles": "CC(C(=O)OCC(=O)c1c(N)n(C)c(=O)n(C)c1=O)N1C(=O)c2ccccc2C1=O", "note": "(centres undefined)", "AC50": "inactive"}
{"smiles": "COc1ccc(C2=NS(=O)(=O)N(C)C(C(=O)N3CCc4ccccc4C3)=C2)cc1OC", "AC50": "inactive"}
{"smiles": "Cc1ccc2c(c1)/C(=C/c1ccccc1C)C(=O)N2", "AC50": "inactive"}
{"smiles": "Cc1ccc(-c2csc(NC(=O)/C=C/c3ccco3)c2C(=O)O)cc1", "AC50": "inactive"}
{"smiles": "Oc1ccc(Cc2ccccc2Cl)c(O)c1", "AC50": "> 39 µM (inactive)"}
{"smiles": "COc1ccc(N2CCN(CCNC(=O)Nc3cc(Cl)ccc3OC)CC2)cc1", "AC50": "inactive"}
{"smiles": "COc1cc(/C=N/Nc2ccccn2)ccc1O", "AC50": "> 39 µM (inactive)"}
{"smiles": "CCOc1ccccc1-n1c(C)nc2cc(C(=O)O)ccc21", "AC50": "inactive"}
{"smiles": "O=C(CSc1ccc2nnc(-c3ccc(F)cc3)n2n1)N1CCOCC1", "AC50": "inactive"}
{"smiles": "COCc1c(Br)c(C)nc(OCC(=O)N/N=C/c2ccc(C)o2)c1C#N", "AC50": "inactive"}
{"smiles": "C[C@H]1CN([C@@H](C)CO)S(=O)(=O)c2ccc(-c3ccncc3)cc2O[C@@H]1CN(C)Cc1ccc(Oc2ccccc2)cc1", "AC50": "inactive"}
